Bioassay records: PubChem BioAssay, National Center for Advancing Translational Sciences (NCATS)
Hits are enriched below; roughly 19% of the tested compounds scored in any of these assays.
HT1080 IDH1KD tx = HT-1080 IDH1 knockdown cell toxicity (counter line); 360,000 compounds, 2% hits; HT-1080 IDH1 knockdown viability, ATP luminescence, 48 h; Potency, µM (highest dose often 46.1 µM), for inactives: at the top dose activity, negative = toxicity, usual class: cytotoxic;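 further: potency means the concentration at half of the fitted maximal effect; 0% = DMSO wells and -100% = cell-free medium wells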
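Viability of IDH1-knockdown HT-1080 fibrosarcoma cells was assessed by CellTiter-Glo after 48 h at 37 °C with titrated compound; concentration-effect curves were classified by fit quality and response size.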
TDP1 cell noCPT = qHTS for Inhibitors of human tyrosyl-DNA phosphodiesterase 1 (TDP1): qHTS in cells in absence of CPT; Potency, µM (series often up to 46.2 µM), for the others: at the highest dose activity change, negative = growth inhibition, most hits filed as inhibitors; 420,000 compounds, 15% hits; DT40 Tdp1-/- hTDP1 cells, no CPT, ATP luminescence, 48 h; further: potency means the concentration at half of the fitted maximal effect; nearly all actives have a fitted effect of over 55% in size
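Stably hTDP1-transfected Tdp1-null chicken DT40 cells were treated with library compounds minus camptothecin and grown for at least 48 hr at 37 °C, after which cellular ATP was quantified by luminescence.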
HT1080NT lethal = kills 2HG-producing HT-1080-NT fibrosarcoma cells; Potency, µM (highest dose often 46.1 µM), without a hit: at the top dose activity, negative = less viability, hits mostly cytotoxic; AID 686970; HT-1080-NT fibrosarcoma viability, CellTiter-Glo ATP luminescence, 48 h; 360,000 compounds, 1.6% hits;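 further: NT is the 2HG producing partner of a matched IDH1 knockdown line; potency means the concentration at half of the fitted maximal effect; 0% = DMSO-treated cells and -100% = media-only wells without cells; nearly all actives have a fitted effect of over 55% in size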
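HT-1080-NT; 750 cells/well; 5% FBS RPMI; 48 h compound, 37 degrees C; CellTiter-Glo luminescence; curve fitting and curve-class assignment.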
IL-1B inflam inh = inhibitors of inflammasome signaling (IL-1 beta secretion) | AID 743279 | THP-1 LPS/ATP IL-1B secretion, AlphaLISA, 16 h; hits give low values | 360,000 compounds, 4.7% hits | activity change, % at 57.5 µM; in the data active means activity change below about -50%; inconclusive means mostly about -30% to -49%
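THP-1 cells pretreated 1 hr with compounds (up to 57.5 uM final), then stimulated with LPS (250 ng/mL final) plus ATP (1.25 mM final); secreted IL-1B measured by AlphaLISA after 16 hr, decreased signal indicating inhibition.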
TDP1 cell CPT = DT40-hTDP1 cell growth loss with CPT | chicken DT40 Tdp1-/-;hTDP1 cells + 20 nM CPT, ATP luminescence, 48 h | Potency, µM (titrated, usually from 46.2 µM), inactives show at the top dose activity change, negative = growth inhibition, usual class: inhibitors | 420,000 compounds, 12% hits | AID 686979; further: potency means the concentration at half of the fitted maximal effect; nearly all actives have a fitted effect of over 55% in size
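Chicken DT40 Tdp1-/- cells complemented with human TDP1, 400 cells/well, exposed to compounds plus 20 nM camptothecin for at least 48 h at 37 C; viability read as ATP content by CellTiter-Glo luminescence.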
Starred values were filed as active, the others as inactive; u = inconclusive; x = not tested or not shown. Unless noted, the call rests on the fitted dose curve; in most records, active means well fitted curve in the direction sought with a large enough effect; inconclusive means small, poorly fitted or top-dose-only effect, or another doubt; inactive means no such curve, though single readings can be large; an effect the other way counts as inactive or inconclusive. Unless noted, on the % scale 0 is the no-effect control and ±100 the full control effect.

SMILES | HT1080 IDH1KD tx | TDP1 cell noCPT | HT1080NT lethal | IL-1B inflam inh | TDP1 cell CPT
C/C=C1/CC(C)C(C)(O)C(=O)OCC2CCN3CCC(OC1=O)C23 (stereo not drawn) | 15% | -6% | 20% | 0 | -4%
C=C(C=O)CC1CC(O)[C@]2(C)OC3C[C@@H]4OC5C[C@]6(C)O[C@]7(C)CCC8OC9C[C@]%10(C)OC(/C(C)=C\CO)C(O)CC%10OC9CC(C)C8OC7CC6O[C@]5(C)C/C=C\C4OC3CC2O1 (stereo partly drawn) | 16% | u | 3% | -2 | -21%
COC(=O)C1(F)C(=O)NC(=O)NC1O (stereo not drawn) | -3% | -20% | -3% | x | 14%
COc1ccc(CCNc2nc3c(c(=O)n(C)c(=O)n3C)n2Cc2ccc(F)cc2)cc1OC | x | 3.3µM* | x | x | 6.5µM*
CCOC(=O)[C@]12Cc3cc(C)ccc3[C@H]1N(Cc1ccccc1)C(=O)c1cc(OC)ccc12 | 21µM* | 21µM* | u | -96* | u
O=C1NCN(c2ccccc2)C12CCN(C(CCc1ccccc1)c1nnnn1-c1ccc3c(c1)OCCO3)CC2 (stereo not drawn) | -29% | -113% | u | -18 | u
COc1ccc(N2C(=O)/C(=C/c3ccc(C)o3)C(=O)NC2=S)cc1 | 17% | u | 10% | 18 | 15µM*
C=CCn1c(O)c(C(CC)=NCc2cc(OC)cc(OC)c2)c(=O)[nH]c1=O | 23µM* | 7.3µM* | 23µM* | 76 | 7.3µM*
Cc1ccc(-n2c(C)cc(/C=C3/C(=O)NC(=O)N(C)C3=O)c2C)cc1 | 0% | -15% | -4% | 25 | -20%
COc1ccc(NC(=O)Nc2ccc3c(c2)C(=O)N([C@H](C)CO)C[C@H](C)[C@@H](CN(C)S(=O)(=O)c2ccc(F)cc2)O3)cc1 | -4% | u | 3% | -4 | u
CCOC(=O)c1c(C)[nH]c(C)c1S(=O)(=O)NCC(=O)N1CCN(c2cc(Cl)ccc2C)CC1 | x | 18µM* | x | x | 23µM*
Cc1cccc(OCC(=O)N2CCN(Cc3cccnc3)CC2)c1 | -6% | -27% | -7% | -13 | -9%
O=C1NCN(c2ccccc2)C12CCN(C(c1ccnc3ccccc13)c1nnnn1C1CCCC1)CC2 (stereo not drawn) | -7% | u | -10% | -4 | u
C[C@@]12C(=O)N(Cc3ccco3)CC(=O)N1[C@H]1c3ccccc3OC[C@@H]1[C@@H]2c1ccccc1 | -4% | u | -6% | -27 | u
C[C@H](CO)N1C[C@H](C)[C@@H](CN(C)Cc2ccccc2)Oc2c(NC(=O)c3ccncc3)cccc2C1=O | 6% | 23µM* | 4% | 20 | u
Cc1ccc2c(c1)N(CCC(=O)N1CCC3(CC1)OCCO3)C(=O)C(C)O2 (stereo not drawn) | 0% | -22% | -4% | -22 | -7%
CCCCC[C@H]1CCCCC[C@H](O)C[C@@H](O)[C@H](O)/C=C/C(=O)O1 | -23% | u | -27% | u | u
C#CCOC(C(=O)OCCN(C)C)(c1ccccc1)c1ccccc1 | x | 12µM* | x | x | 21µM*
CCOC(=O)C(O)(c1ccc(NC(=O)NC2CCCCC2)cc1)C(F)(F)F (stereo not drawn) | u | u | -4% | 30 | -24%
O=C(Nc1ccc(Cl)c(C(F)(F)F)c1)NC1CC2CCCC(C1)N2Cc1ccccc1 (stereo not drawn) | u | 13µM* | 18µM* | -106* | 18µM*
COc1ccccc1CC1/C(=N/O)C2CCN1CC2 (stereo not drawn) | 6% | 2% | 25% | 4 | -7%
CC(C)(O)C(=O)Nc1ccc([N+](=O)[O-])c(C(F)(F)F)c1 | -6% | 15µM* | 13% | 23 | u
O=C(Cn1c(=O)n(Cc2ccccc2)c(=O)c2sc3ccccc3c21)NCc1ccccc1Cl | x | u | x | x | -17%
CC12C(C(=O)O)C1(c1ccccc1)C2C(=O)O (stereo not drawn) | 27% | 4% | 11% | 19 | 6%
Oc1ccc2c3c1O[C@H]1c4oc5ccccc5c4C[C@]4(O)[C@H](C2)N(CC2CC2)CC[C@@]314 | x | -3% | x | x | 9%
SMILES | HT1080 IDH1KD tx | TDP1 cell noCPT | HT1080NT lethal | IL-1B inflam inh | TDP1 cell CPT
Cc1ccc(CCNC(=O)Cn2nc(C)c3c(C)n(-c4ccc(C)cc4)nc3c2=O)cc1 | x | u | x | x | 23µM*
Cn1c(=O)oc2cc(S(=O)(=O)N3CCCC(C(=O)N4CCN(c5ccc(Cl)cc5)CC4)C3)ccc21 (stereo not drawn) | x | 1.3µM* | x | x | 5.2µM*
CCOC(=O)[C@]12Cc3cc(Cl)ccc3[C@H]1N(Cc1ccccc1)C(=O)c1ccccc12 | -1% | u | -19% | -15 | 10µM*
C=C1C(=O)[C@@]23C[C@H]4[C@@H]5[C@@]6(C)CCC[C@@]57[C@@H]2[C@@H](O)[C@@H]1C[C@H]3[C@H]7N4C6 | u | 4.1µM* | u | -108* | 4.6µM*
CC(C)C[C@H]1CN([C@@H](CC(C)C)CN2CCCC2CN2C(=S)NC[C@@H]2Cc2ccc(O)cc2)C(=S)N1CC1CCCCCC1 (stereo partly drawn) | 6% | 18µM* | 5% | u | 18µM*
Cc1nc2ccccc2c(=O)n1-c1cccc([N+](=O)[O-])c1 | 7% | -7% | 8% | 29 | 5%
CCOC(=O)c1c(-n2c(C)cc(/C=C3\C(=O)NC(=O)N(C)C3=O)c2C)sc2c1CCCC2 | 3% | u | 14% | -73* | u
COc1ccc2[nH]c(C)c(CCNCc3cn(C)c4ccccc34)c2c1 | u | 9.2µM* | u | -86* | 12µM*
Cc1ccc(S(=O)(=O)Cc2ccc(C(=O)N3CCC4(CC3)OCCO4)o2)cc1 | 4% | -23% | 11% | 11 | -24%
Cc1cccc(-n2c(C)nc3ccccc3c2=O)c1C | -6% | 21µM* | -18% | 5 | 5.8µM*
Nc1ccc(Cl)cc1C(=O)c1ccccc1Cl | u | u | u | -1 | -26%
